# Data taken from PubChem BioAssay (NCATS).
# “And” between values parts separate entries of the source, which are not always exact repeats. Identical values can stand only once. Results filed as inconclusive are left out. Unmarked numbers belong to inactive results. The source made the active and inactive calls. Calls come from the whole dose curve; as a rule, active = well fitted cell-killing curve with a large enough effect; inconclusive = small, poorly fitted or top-dose-only effect; inactive = flat fitted curve, though single readings scatter.
# Tests used:
# [1] = Cellular viability qHTS for adrenocortical cancer (ACC) cell line SW-13 (AID 1963989); settings: SW-13 ACC cells viability, CellTiter-Glo, 48 h; activity (max response): hits give low values; note: nearly all actives have a fitted effect of over 65% in size;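 for activity (max response): cells grown in serum-free medium with ITS supplement; % is set by controls: 0 for no effect and ±100 for the full control effect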
# Method in brief: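 Luminescent ATP read-out (CellTiter-Glo, 20 min at room temperature) measured metabolically competent SW-13 cells after 48 h compound treatment. Final concentrations spanned up to 46 uM; bortezomib served as positive control.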
# [2] = Cellular viability qHTS for adrenocortical cancer (ACC) cell line NCI-H295R (AID 1963990); settings: CellTiter-Glo ATP luminescence, 48 h; series mostly up to 46.1 µM; note: nearly all actives have a fitted effect of over 60% in size
# Method in brief: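 IC50 and maximal efficacy derive from four-parameter logistic modelling of titration curves, with reads scaled between DMSO-only wells (0%) and doxorubicin hydrochloride (100% inhibition). Compounds spanned up to 46 uM over 48 h.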
# Potency is the fitted concentration of half-maximal effect.
SMILES,activity (max response) [1],Potency [2],Potency [1]
CNC(C)Cc1ccc2c(c1)OCO2 (stereo unspecified),-2%,inactive,–
C[C@H](CN1CCOCC1)C(C(=O)N1CCCC1)(c1ccccc1)c1ccccc1,-12.8%,inactive,–
C[C@H]1[C@H](O)[C@@H](C)/C=C/C=C/CC/C=C/C=C/C=C/C=C/[C@H](O[C@@H]2O[C@H](C)[C@@H](O)[C@H](N)[C@@H]2O)C[C@@H]2O[C@](O)(C[C@@H](O)[C@H](O)CC[C@@H](O)C[C@@H](O)C[C@@H](O)CC(=O)O[C@H]1C)C[C@H](O)[C@H]2C(=O)O,-20.1%,inactive,–
OC(c1ccccc1)(c1ccccc1)C1CCNCC1,1.1%,inactive,–
O=C1NCN(c2ccccc2)C12CCN(CCCOc1ccc(F)cc1)CC2,–,inactive,–
O=C(CCCN1CCC2(CC1)C(=O)NCN2c1ccccc1)c1ccc(F)cc1,-12.3%,inactive,–
C=CC[C@]1(O)CC[C@H]2[C@@H]3CCC4=CC(=O)CCC4=C3C=C[C@@]21C,–,inactive,–
CC(C)(C)CC(C)(C)c1ccc(O)cc1,–,8.91 µM (active) and 13 µM (active),–
c1ccc2c(CN3CCNCC3)cccc2c1,3.38%,inactive,–
CCN(CCO)CCn1c(Cc2ccccc2)nc2c1c(=O)n(C)c(=O)n2C,7.74%,inactive,–
C[C@]12CCC(=O)C(O)=C1CC[C@@H]1[C@@H]2CC[C@]2(C)C(=O)CC[C@@H]12,4.45% and 4.46%,inactive,–
O=c1c(C2CC(c3ccc(-c4ccc(Br)cc4)cc3)Cc3ccccc32)c(O)sc2ccccc12 (stereo unspecified),–,7.31 µM (active),5.8 µM (active)
